Compound activity from PubChem.
CtBP-E1A inh: qHTS Assay for Inhibitors of the CtBP/E1A Interaction | CtBP / adenovirus E1A interaction (AlphaScreen) | AlphaScreen GST-E1A/His-CtBP binding, 1536-well; active compounds read low | activity change, % (test concentration not listed) | 340,000 compounds, 0.49% hits; in the data active = activity change below about -65%; inconclusive = mostly about -30% to -63%
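Steps: dispense buffer (Tris pH 8.0, NaCl 300 mM, TCEP 1 mM, BSA, Tween 20); add 5X protein mix (GST-E1A, His-CtBP, 125 nM each); pin 23 nL compound; 2 h at 37 °C, dark; add 5X beads (50 ug/mL); 1 h; read.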
G9a inh: qHTS Assay for Inhibitors of Histone Lysine Methyltransferase G9a; G9a H3K9 monomethylation, AlphaScreen, 2 h; Potency, µM (doses to about 102 µM), actives largely listed as inhibitors; 350,000 compounds, 8.8% hits; AID 504332, 2011; note: nearly all actives have a fitted effect of over 75% in size
Target sequence (Q96KQ7 913-1193 limits assumed): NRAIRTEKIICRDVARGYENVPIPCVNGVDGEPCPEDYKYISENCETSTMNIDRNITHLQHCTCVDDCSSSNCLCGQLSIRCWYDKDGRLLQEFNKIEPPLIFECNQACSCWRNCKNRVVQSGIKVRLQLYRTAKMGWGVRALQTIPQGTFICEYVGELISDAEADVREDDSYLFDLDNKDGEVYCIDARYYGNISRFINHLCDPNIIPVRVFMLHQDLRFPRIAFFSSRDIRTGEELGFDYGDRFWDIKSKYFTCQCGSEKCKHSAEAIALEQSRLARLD
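G9a (20 nM) was preincubated 15 min with compound, then reacted 2 h at room temperature with 500 nM biotin-H3K9 peptide and 20 µM SAM. Monomethyl-H3K9 detected by AlphaScreen using anti-H3K9me1 antibody.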
JMJD2A Tudor: qHTS Assay for Inhibitors of JMJD2A-Tudor Domain. Potency, µM (series often up to 114 µM), hits mostly inhibitors. AlphaScreen JMJD2A-Tudor / H3K4me3 peptide binding. AID 504339, 2011. 390,000 compounds, 4.4% hits. Lysine-specific demethylase 4A (Homo sapiens), O75164; note: nearly all actives have a fitted effect of over 50% in size
HP1b chromo inh: HTS for Inhibitors of HP1-beta Chromodomain Interactions with Methylated Histone Tails; Chromobox protein homolog 1 (Homo sapiens), P83916; AlphaScreen HP1-beta / biotin-H3K9me3 peptide binding; Potency, µM (doses to about 114 µM), hits mostly inhibitors; 390,000 compounds, 0.56% hits; AID 540317, 2011; note: nearly all actives have a fitted effect of over 70% in size
Target sequence (P83916 whole entry, looked up): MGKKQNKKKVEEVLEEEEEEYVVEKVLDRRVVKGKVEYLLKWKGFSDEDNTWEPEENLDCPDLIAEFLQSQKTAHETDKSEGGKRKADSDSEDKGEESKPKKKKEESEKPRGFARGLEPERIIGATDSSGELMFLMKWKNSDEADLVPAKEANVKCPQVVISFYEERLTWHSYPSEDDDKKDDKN
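Compound inhibition of the preformed complex between 50 nM HP1-beta and 50 nM biotinylated H3K9me3 peptide was read by AlphaScreen. Buffer was PBS pH 7.4 with 0.01% Tween-20. Incubations ran 30 min at room temperature, with 10 ug/mL donor/acceptor beads.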
BAZ2B inh: qHTS Assay for Inhibitors of BAZ2B | Bromodomain adjacent to zinc finger domain protein 2B (Homo sapiens), Q9UIF8 | AlphaScreen BAZ2B-H3K14Ac peptide displacement | Potency, µM (titrated, usually from 114 µM), hits mostly inhibitors | 360,000 compounds, 4.4% hits | AID 504333, 2011; note: nearly all actives have a fitted effect of over 60% in size
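Multi-concentration screen (max 110 uM) measuring displacement of acetylated histone H3 peptide from BAZ2B by AlphaScreen, using 50 nM protein, 50 nM peptide and 10 ug/mL streptavidin donor plus Ni-chelate acceptor beads.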
Six1-Eya2 inh: qHTS Assay for Inhibitors of the Six1/Eya2 Interaction; 360,000 compounds, 0.56% hits; activity change, % (no concentration beside the values); Homeobox protein SIX1 (Homo sapiens) + Protein phosphatase EYA2 (Homo sapiens), …; AID 651725, 2012; AlphaScreen GST-Six1/His-Eya2 binding, biochemical; active compounds read low; in the data active = activity change below about -65%; inconclusive = mostly about -30% to -63%
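AlphaScreen with GST-Six1 and His-Eya2 (5X mix: 250 nM and 500 nM), glutathione donor and nickel acceptor beads; buffer 50 mM Tris pH 8.0, 300 mM NaCl, 1 mM TCEP; 1 h at 37 C in the dark.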
A number is an active result; – = inactive; ? = inconclusive; · = not tested or not shown; [ ] = dose if it differs, or a comment. In the library only some 10% were active in any assay of this set; here they are far more common. Unless noted, calls come from the whole dose curve; as a rule, active = well fitted inhibition curve with a large enough effect; inconclusive = small, poorly fitted or top-dose-only effect; inactive = no such curve, though single readings can be large or run the other way.

SMILES | CtBP-E1A inh | G9a inh | JMJD2A Tudor | HP1b chromo inh | BAZ2B inh | Six1-Eya2 inh
COc1cc(-c2nc(S(=O)(=O)c3ccc(C)cc3)c(N(C)C)o2)cc(OC)c1OC | – | 3.5µM | ? | – | ? | –
O=C(NCc1ccccc1)c1c(O)c2ccccc2[nH]c1=O | – | – | – | – | – | –
COc1ccc(-c2n[nH]c3c2cnc2ccc(F)cc23)cc1 | · | – | – | – | – | ·
O=C(CSc1ccccn1)N1CCN(c2cccc(Cl)c2)CC1 | – | 2.82µM | 79.4µM | – | – | –
O=C1CSC(=S)N1c1ccc(F)cc1 | · | ? | · | · | – | ·
O=C(O)c1cccc(C(=O)O)c1Br | – | – | 89µM | – | ? | –
Cc1cc2cc(CNC(=O)c3cccs3)ccc2n1C | · | 50µM | ? | – | 50µM | –
CC(=O)c1cccc(NC(=O)C2Cc3c(-c4ccco4)ccnc3O2)c1 (centres undefined) | – | · | · | · | · | –
CCOC(=O)c1c(/N=C/C2=C(O)CC(C)(C)CC2=O)sc(C)c1C | – | – | – | – | – | –
COCCCNC(=O)CC1C[C@H](C(=O)N2CCOCC2)[C@@]2(C)c3[nH]c4ccc(OC)cc4c3CCN2C1=O (some centres undefined) | – | · | – | – | · | –
Cc1oc2ccc(O)cc2c1C(=O)c1ccc([N+](=O)[O-])cc1 | – | ? | ? | – | ? | –
Oc1ccc(/C=N/Nc2ncc(Br)cn2)c(O)c1 | -92 | – | ? | – | 14µM | -88
CCc1cc2c(=O)c(-c3nc4ccccc4n3C)coc2c(CN2CCCCC2C)c1O (centres undefined) | – | – | – | – | 45µM | –
Cc1cc(C(=O)OCC(=O)N2CCCCCC2)ccc1[N+](=O)[O-] | – | – | – | – | – | –
O=S(=O)(c1ccc2ccccc2c1)n1nc(-c2ccco2)nc1NCc1ccc(F)cc1 | · | 18µM | – | – | ? | ·
Nc1cccc(Nc2ncnc3ccccc23)c1 | · | –[0.501 µM] | – | – | 50µM | –
COc1ccccc1-c1sc2cc3c(cc2c1C#CCO)OCO3 | – | –[0.501 µM] | – | – | – | –
COc1ccc(N2CCN(C(c3ccccc3OC)c3nnnn3Cc3ccco3)CC2)cc1 (centres undefined) | – | ? | 50.1µM | – | 39.8µM | ?
Cc1ccsc1C(=CCCN1CCC[C@@H](C(=O)O)C1)c1sccc1C | – | – | – | – | · | –
CCC(=O)Nc1c(-c2ccc(Cl)cc2)c(=O)c2ccccc2n1C | – | – | – | – | – | –
O=C1CCCC2=C1C1(CCSCC1)N=C(Nc1nc3ccccc3o1)N2 | · | · | – | · | · | ·
Cc1cc(C)c(NS(=O)(=O)c2ccccc2)c(C)c1 | – | · | – | – | · | –
COc1ccccc1Cn1c(=S)[nH]c2cc(C(=O)NCCCN3CCOCC3)ccc2c1=O | – | 35.5µM | – | – | – | –
Cc1ccc(NC(=O)CN2C(=O)S/C(=C\c3cc(C)n(C)c3C)C2=O)cc1 | – | – | – | – | – | –
CCCC[C@@H]1Cc2[nH][nH]c(=O)c2[C@H](c2cccc3ccccc23)O1 | – | · | · | · | · | –
SMILES | CtBP-E1A inh | G9a inh | JMJD2A Tudor | HP1b chromo inh | BAZ2B inh | Six1-Eya2 inh
COCc1cc(=O)n2c(-c3ccc(C)cc3)n[nH]c2n1 | – | – | – | – | – | –
S=c1nc[nH]c2c1ncn2C1CCCO1 (centres undefined) | – | 10µM | 2µM | – | ? | –
O=C1c2ccccc2-c2onc3c(N4CCN(CCO)CC4)cc(N4CCN(C(=O)c5ccco5)CC4)c1c23 | -75 | 28µM | 25µM | ? | 16µM | ?
CN(C)c1ccc(N2C(=O)CSC2=S)cc1 | – | ? | 39.8µM | ? | 39.8µM | –
C/C(CC1CC(COCC(C)C)OC1=O)=N\Nc1nc(-c2ccccc2)cs1 (centres undefined) | – | 25µM | ? | – | ? | –
O=c1cc(-c2cccc(-c3ccc(C(F)(F)F)cc3)c2)c2cc3c(cc2o1)OCO3 | · | – | · | · | · | ·
COc1ccc(NC(=O)c2ccc(-c3ccc(-c4noc(C)n4)cc3C)cc2)cc1OCCN(C)C | · | 15.8µM | · | · | · | ·
Cc1sc2ncnc(Sc3ccccc3C(=O)Nc3ccccc3Cl)c2c1C | · | 3.5µM | – | – | – | –
COc1ccc(C(=O)Nc2nc(N)n(-c3ccccc3)n2)cc1OC | – | – | – | – | ? | –
O=C(O)c1cc2ccccc2cn1 | -84 | · | 0.32µM | – | · | -80
CS(=O)(=O)c1ccc(SCC(=O)NC2CCS(=O)(=O)C2)c([N+](=O)[O-])c1 (centres undefined) | – | 31.6µM | – | – | – | –
COc1ccc(NC(=O)C2(C)CCN2C(=O)c2ccccc2CCc2ccccc2)cc1OC (centres undefined) | – | · | · | · | · | –
CN(C)C1=NC(=O)/C(=C/c2ccc(-c3ccc(S(N)(=O)=O)cc3)o2)S1 | · | 7.1µM | · | · | ? | ·
O=C(O)c1cc(N/N=C/c2cccnc2)ccc1Cl | · | · | – | – | – | –
Cc1ccc(CNC(=O)CN(c2ccc(C)cc2)S(=O)(=O)c2c(C)n[nH]c2C)cc1 | – | · | – | – | – | –
